# PP5 primary: blocks human protein phosphatase 5 activity; P53041; purified PP5c, OMFP substrate fluorescence; inhibition, % at 6.7 µM; 0.18% of 320,000 active; AID 1987;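 active means inhibition above the campaign's mean inhibition across all tested compounds plus 3 SD, cut at about 9.5% in these data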;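 further: 0% = DMSO only and 100% = 100 µM cantharidin control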
# Target sequence (P53041 whole entry, looked up): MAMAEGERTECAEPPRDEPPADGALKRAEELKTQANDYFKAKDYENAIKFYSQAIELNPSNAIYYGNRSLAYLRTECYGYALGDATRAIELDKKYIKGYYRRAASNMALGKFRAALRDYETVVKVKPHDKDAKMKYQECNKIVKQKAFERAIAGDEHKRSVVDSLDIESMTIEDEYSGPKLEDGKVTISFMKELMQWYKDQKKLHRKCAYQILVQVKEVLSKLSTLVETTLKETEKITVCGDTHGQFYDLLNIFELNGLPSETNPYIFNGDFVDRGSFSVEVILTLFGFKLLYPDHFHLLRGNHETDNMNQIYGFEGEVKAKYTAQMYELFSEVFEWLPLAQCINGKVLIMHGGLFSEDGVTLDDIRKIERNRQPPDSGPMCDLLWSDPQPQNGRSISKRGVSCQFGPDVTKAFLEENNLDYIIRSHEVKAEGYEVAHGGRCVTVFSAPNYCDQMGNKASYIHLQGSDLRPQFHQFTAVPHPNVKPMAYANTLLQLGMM
# EBNA-1 inh: blocks EBNA-1 binding to DNA. EBNA-1 DNA binding, fluorescence polarization. inhibition, % at 14.8 µM. 0.34% of 300,000 active; in the data active means inhibition above about 28%
# bovine MsrA act: activators of bovine methionine sulfoxide reductase A. purified bovine MsrA, absorbance read-out. activation, % at 10.6 µM. 0.3% of 360,000 active; in the data active means activation above about 7.5%;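 further: 0% = vehicle and 100% = reference activator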
# MsrA inhibitor: inhibits bovine methionine sulfoxide reductase A | inhibition, % at 15.5 µM | purified bovine MsrA, absorbance read-out | 0.75% of 360,000 active; in the data active means inhibition above about 4.5%;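 further: 0% = vehicle wells with enzyme and 100% = reference inhibitor wells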
# ZTA DNA inh: blocks Epstein-Barr virus ZTA, an EBNA-1 counter-screen; P03206; ZTA-DNA binding, fluorescence polarization; inhibition, % at 11 µM; 0.15% of 320,000 active; in the data active means inhibition above about 33%
# PP1 inh: PP1-alpha (human) inhibition in PP5 counter-screen; purified PP1alpha, OMFP fluorescence; inhibition, % at 6.7 µM; 0.9% of 320,000 active;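 active means inhibition above the mean inhibition of all tested compounds plus 3 SD, computed separately for each screening campaign, cut at about 15% in these data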
# MsrA activ conf: bovine methionine sulfoxide reductase A activation confirmed; AID 602270; purified bovine MsrA, absorbance read-out; shares compounds with bovine MsrA act; 12% of 1,000 active; activation, % at 10.6 µM; in the data active means activation above about 4%;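 further: enzyme coupled to thioredoxin and thioredoxin reductase with NADPH; 0% = vehicle wells and 100% = reference activator wells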
# Starred values were filed as active, the others as inactive; . = no result shown. Rows were chosen to be rich in hits. Some 2.3% of all compounds tested hit in one or more screens of this group.
SMILES,PP5 primary,EBNA-1 inh,bovine MsrA act,MsrA inhibitor,ZTA DNA inh,PP1 inh,MsrA activ conf
Cc1cc(C)cc(N(CC(=O)Nc2ccccc2C(=O)N2CCOCC2)S(C)(=O)=O)c1,0.1,-2.1,9.2*,-0.7,10.3,-4.4,-1.6
COC(=O)c1ccccc1S(=O)(=O)N1CCC(c2nc3ccccc3o2)CC1,-2.2,4.9,11.9*,-0.1,-0.8,-1.9,-2.0
CCN(CC)CCCN1C=C2C(=O)C(C)(OC(=O)CCC(=O)OC)C(=O)C(Br)=C2C=C1c1ccc(OC)cc1 (configuration not stated),3.8,2.3,-6.7,0.0,7.0,8.2,.
O=C(COC(=O)c1ccc([N+](=O)[O-])s1)Nc1cccc(S(=O)(=O)NC2=NCCCCC2)c1,1.7,1.4,9.8*,2.8,5.0,0.3,4.4*
CNc1oc(-c2ccccc2Cl)nc1C#N,0.6,-2.5,-5.9,2.6,8.8,-1.1,.
COc1cccc(NC(=O)CN(C)CC(=O)NCc2ccc3c(c2)OCO3)c1,0.1,.,11.4*,-0.5,1.4,-2.3,-0.6
O=C(COC(=O)c1ccc([N+](=O)[O-])s1)Nc1ccc(F)cc1,-0.8,.,19.6*,1.6,11.4,-0.1,9.1*
COc1cccc(/C=N/NC(=O)c2ccoc2C)c1,-0.3,13.6,-2.5,-0.7,5.7,-3.9,.
COc1cccc(-c2cn(-c3cccc(C(F)(F)F)c3)c(=S)[nH]2)c1,.,.,0.1,-1.1,.,.,.
CCCN1C(=O)N(C)C(N(O)C(=O)NC)C1(C)C (configuration not stated),2.0,-10.4,14.4*,0.7,1.4,-0.6,0.5
CC(C)(C)c1ccc(NC(=O)COC(=O)c2ccc([N+](=O)[O-])s2)cc1,2.9,-5.3,10.4*,0.3,6.2,10.9,4.3*
COc1cccc(COc2ccccc2C2Nc3ccc(Br)cc3C(=O)N2NC(=O)c2ccncc2)c1 (configuration not stated),4.3,-10.8,18.5*,0.8,-5.8,1.7,-3.1
CCOC(=O)C1=C(CSc2nc3c(cc2C#N)CN(C)CC3)OC(N)=C(C#N)C1c1ccc(Cl)cc1 (configuration not stated),2.2,0.3,9.6*,0.3,-0.9,11.4,-2.2
Cc1cccc(C)c1N/C=C/c1onc(C)c1[N+](=O)[O-],3.1,3.3,-12.0,2.1,-1.2,0.4,.
Cc1nnc(N2C(=O)C(O)=C(C(=O)c3ccco3)C2c2ccc(F)cc2)s1 (configuration not stated),2.2,0.9,-11.8,-0.4,-12.6,1.5,.
O=C(Cn1c(=O)oc2ccccc21)Nc1n[nH]c(=S)s1,0.8,-7.5,7.9*,1.8,5.7,-0.4,5.5*
CCCCOC1CC(c2ccc(OCc3ccc(OC)cc3)c(OC)c2)N(C)O1 (configuration not stated),4.6,-6.9,-2.5,-0.9,-11.6,-3.4,.
O=C(CS(=O)CC(=O)N(CC(=O)NC1CCCC1)c1ccc2c(c1)OCCO2)Nc1ccc(F)cc1 (configuration not stated),4.4,-2.2,-4.8,2.7,14.2,-4.1,.
C[C@H](NC(=O)c1nc[nH]c1C(=O)N(C)Cc1ccccc1)c1ccccc1,1.8,.,-7.5,-0.6,-3.6,-1.8,.
Clc1ccccc1N=Nc1ccccn1,.,.,33.6*,0.2,.,.,0.0
O=C1C=C(NCc2ccccc2)c2ccccc2C1=O,.,.,9.4*,1.9,.,.,8.9*
COc1ccc(-c2nnn(Cc3ccccc3F)n2)cc1,-2.8,-5.8,16.4*,-0.1,-0.7,1.0,-0.4
CC(=O)Nc1ccc(OCC(=O)NCCc2ccccc2)cc1,-2.9,-10.7,7.8*,1.0,-1.8,3.4,0.0
Cc1cc(C)n(-c2ccc(C(=O)Nc3ccc4c(c3)OCO4)cc2)n1,3.8,-10.8,8.4*,0.6,3.8,-0.6,-6.0
COc1ccc(Cl)cc1NC(=O)CN(C)C(=O)c1ccc(-n2cncn2)cc1,.,.,-0.5,-1.1,.,.,.
SMILES,PP5 primary,EBNA-1 inh,bovine MsrA act,MsrA inhibitor,ZTA DNA inh,PP1 inh,MsrA activ conf
Cc1cc([N+](=O)[O-])cc(/C=N\NC(=O)C2COc3ccccc3O2)c1O (configuration not stated),1.3,-9.2,-1.8,0.6,-3.4,5.0,.
CCC(C)(C)n1nnnc1CN(Cc1cccs1)Cc1cc2cc(OC)ccc2[nH]c1=O,3.1,11.4,7.7*,1.5,-9.6,3.6,-2.8
CCOC(=O)c1cc2c(=O)n3ccccc3nc2n(CCOC)c1=NC(=O)C(C)(C)C,1.8,3.4,8.2*,0.0,17.9,-1.2,0.2
N#Cc1ccccc1CSc1nnc(-c2ccncc2)o1,1.7,-18.5,-7.8,.,-12.3,-2.4,.
Cc1ccc(C(=O)CC(C(=O)O)n2cnc([N+](=O)[O-])n2)cc1 (configuration not stated),0.5,-4.8,9.4*,-1.3,-15.9,-2.1,-2.1
CN(CCCC(=O)Nc1ccncc1)S(=O)(=O)c1ccc(Cl)cc1,1.6,-6.8,7.9*,-1.5,-8.8,-0.8,1.7
COc1cc(OC)cc(C(=O)NC2CCN(CC(=O)Nc3cccc4ccccc34)CC2)c1,1.1,-12.8,8.9*,1.0,-2.5,-0.9,-0.7
COc1ccccc1OCC(=O)N/N=C/C=C/c1ccc([N+](=O)[O-])o1,0.3,9.2,10.0*,1.3,16.6,2.4,2.5
O=C(NCCc1ccccc1)c1c(F)cccc1F,0.9,1.1,11.1*,-0.4,-7.2,-4.3,-0.2
S=c1[nH]nc(Nc2cccc3ccccc23)s1,-3.1,-4.5,8.8*,1.8,6.9,-1.2,-0.1
COC(=O)CNC(=O)COC(=O)/C=C/c1ccc2ccccc2n1,1.5,0.1,8.7*,1.6,-16.1,-2.3,-2.5
C#Cc1ccccc1OCCCN1CCC(C(O)(c2ccccc2)c2ccccc2)CC1,.,.,-0.2,0.5,.,.,.
O=C(Nc1ccccc1Br)C1CCCN1S(=O)(=O)c1cccc2nsnc12 (configuration not stated),0.5,7.1,14.5*,1.8,5.3,-2.4,-0.1
COc1cc(/C=N\NC(=O)C2COc3ccccc3O2)cc(OC)c1O (configuration not stated),-1.0,1.1,5.3,2.7,14.5,-2.7,.
CCn1cc(CN2CCC(n3nccc3NC(=O)CCc3ccccc3)CC2)cn1,1.3,5.0,-2.9,-0.5,-21.8,-3.9,.
CCCCNC(=S)N(CCN(C)C)Cc1cc2cc3c(cc2[nH]c1=O)OCCO3,1.3,1.2,-3.6,3.7,11.1,2.1,.
O=c1cc(CSc2ccccc2)[nH]c(=S)[nH]1,-0.7,-2.8,10.7*,0.8,1.2,-2.3,3.7
COc1ccc(C(C(=O)NC2CCCC2)N(Cc2cccnc2)C(=O)Cc2cccs2)c(OC)c1 (configuration not stated),2.4,-6.1,-4.2,0.6,6.9,2.6,.
Cc1cc(NC(=O)CCCC(=O)OCC(F)(F)C(F)F)cc(C)c1C(=O)O,-3.7,7.0,8.3*,-0.6,-7.2,-1.6,-2.9
Cc1ccsc1/C=N/n1c(-c2ccco2)n[nH]c1=S,-1.1,3.3,11.1*,2.1,-12.3,5.0,-1.4
CNC(=O)c1[nH]nc2c1CCc1ccccc1-2,0.0,4.1,-0.2,1.0,-10.1,-3.3,.
COc1ccc(CN(CC2CCC(C(=O)O)CC2)C(=S)Nc2ccc(C)c(Cl)c2)cc1 (configuration not stated),0.4,-4.3,-6.0,0.5,6.8,3.4,.

# Screening data (PubChem)
